# Source: PubChem BioAssay (several laboratories)
# Most compounds without a hit are left out; they make up all but 2.1% or so of the library.
# COUP-TFII inh – blocks human COUP-TFII nuclear receptor. P24468. AID 686940. HEK293T NGFI-A luciferase reporter, luminescence. inhibition, % at 8.6 µM. 0.7% of 370,000 active;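 active = inhibition above a per-plate cutoff, mean inhibition of test wells between control levels plus 3 SD, cut at about 38% in these data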;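 note: cells cotransfected with COUP-TFII expression vector driving the NGFI-A reporter; 0% = median of COUP-TF2 test wells and 100% = reporter-only cells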
# Target sequence (P24468 whole entry, looked up): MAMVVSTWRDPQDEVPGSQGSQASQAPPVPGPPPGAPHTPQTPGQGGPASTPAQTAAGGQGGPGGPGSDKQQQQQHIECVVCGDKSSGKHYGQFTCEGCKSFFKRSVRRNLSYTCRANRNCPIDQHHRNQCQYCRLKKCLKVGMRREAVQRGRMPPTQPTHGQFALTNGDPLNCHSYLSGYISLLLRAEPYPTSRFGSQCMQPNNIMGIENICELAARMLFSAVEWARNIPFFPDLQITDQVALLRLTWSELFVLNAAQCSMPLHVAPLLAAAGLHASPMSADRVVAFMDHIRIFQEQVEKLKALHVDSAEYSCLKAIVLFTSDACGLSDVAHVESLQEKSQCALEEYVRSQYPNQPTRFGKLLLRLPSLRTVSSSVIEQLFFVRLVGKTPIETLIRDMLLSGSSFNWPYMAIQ
# aDG glyco up – alpha-DG glycosylation activation | AID 624168 | Pro5-aDG cells, alpha-DG glycosylation AlphaScreen (IIH6); 0% Pro5, 100% B10-LARGE cell signal | 0.22% of 360,000 active | activation, % at 10 µM;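 active = activation of at least 8% versus controls, or a plate z-score of at least 8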;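 note: Pro5 are CHO cells carrying HIG-tagged alpha-DG that lacks glycosylation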
# GalR3 antagonist – blocks the human galanin receptor 3 | inhibition, % at 3 µM | HEK293 GalR3-CNG cAMP membrane potential fluorescence; galR3 body fused to GalR1 C-terminus | 0.44% of 360,000 active | O60755;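 active = inhibition above the screen-wide average plus 3 SD, cut at about 13% in these data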;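 note: forskolin and galanin both at EC90 stimulate the cells; cAMP rise reported by CNG channel membrane potential dye signal; 0% = forskolin plus galanin with DMSO and 100% = forskolin alone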
# HIV Env fusion – inhibitors of HIV Env-mediated cell fusion; 1.1% of 360,000 active; HeLa-JRFL Env/CEM21 cell fusion, luciferase; inhibition, % at 12.3 µM;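 active = mean replicate inhibition score of at least 50 and every replicate individually at or above 50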;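 note: 0% = plate neutral controls and 100% = maraviroc near 300 nM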
# Gli-Sufu block – antagonists of Gli-Sufu signaling; Sufu-KO-LIGHT fibroblasts, Gli luciferase reporter luminescence; 0.74% of 340,000 active; inhibition, % at 5 µM;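 active = inhibition above about 55%, limit read from the data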;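 note: 0% = DMSO-treated cells and 100% = wells with medium but no cells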
# Gal4-VP16 ctr – counter-screen for COUP-TFII antagonists: inhibitors of VP16. inhibition, % at 8.5 µM. 25% of 2,500 active. AID 687007. HEK293 Gal4-VP16 luciferase reporter, luminescence. shares compounds with COUP-TFII inh; in the data active = inhibition above about 13%
# NR2F2 inh conf – confirmation of human COUP-TFII (NR2F2) inhibitors; shares compounds with COUP-TFII inh; HEK293 NGFI-A luciferase reporter, luminescence; inhibition, % at 8.5 µM; 45% of 2,500 active; AID 687008;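 active = mean inhibition over three repeats above a set limit taken from the earlier primary screen, cut at about 38% in these data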;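 note: 100% = cells given the luciferase reporter alone without the COUP-TF2 vector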
# * marks the source's active call; other numbers are inactive results; ? = inconclusive; . = no result shown; [ ] = remark or other dose.
SMILES,COUP-TFII inh,aDG glyco up,GalR3 antagonist,HIV Env fusion,Gli-Sufu block,Gal4-VP16 ctr,NR2F2 inh conf
CCn1c(SCC(=O)N2CCN(c3ccccc3)CC2)nnc1-c1c[nH]c2ccccc12,46.2*,0.2,.,65.1*,5.8,7.8,36.6
O=C(COC(=O)CCN1C(=O)/C(=C\C=C\c2ccccc2)SC1=S)Nc1cc(F)ccc1F,42.1*,0.2,0.3,-10.9,11.6,52.8*,63.9*
NC(Cc1ccc(Cl)cc1)c1csc(NC(=O)NCC2CCCCC2)n1 (configuration not stated),81.1*,-0.5,-8.9,-6.9,.,2.3,0.0
CC[n+]1c(/C=C/c2c[nH]c3ccccc23)ccc2cc(C)ccc21,38.3*,.,-9.6,-5.8,89.8*,4.0,51.9*
C[C@H](NC(=O)C[C@H]1C=C[C@H](NC(=O)CN2CCOCC2)[C@@H](CO)O1)c1ccccc1,.,.,.,23.0[16.7 µM],.,.,.
Fc1ccc(CSc2nnc(-c3ccncc3)o2)cc1,20.2,-0.3,-4.7,37.2,-23.6,.,.
Nc1ccc(-c2nc3c(Cl)cc(N)cc3[nH]2)cc1,47.8*,0.1,0.7,.,.,57.2*,35.6
C[C@H](CO)N1C[C@H](C)[C@H](CN(C)Cc2ccc3c(c2)OCO3)Oc2ccc(NC(=O)CCC(F)(F)F)cc2C1=O,.,.,.,0.5[16.7 µM],.,.,.
S=C(NCC1CCCO1)N1CCN(c2cccc(Cl)c2)CC1 (configuration not stated),23.2,-0.1,-4.3,-4.9,6.0,.,.
CN(Cc1ccccc1)C(=O)c1ccc(NC(=O)Cc2ccc(NC(=O)C3CCCN(C(=O)CCc4ccccc4)C3)cc2)cc1 (configuration not stated),75.3*,0.0,-7.6,23.3,28.8,7.5,69.7*
CCOC(=O)N1CCN(C(=O)c2ccc3c(c2)N(Cc2ccc(F)cc2)CCS3)CC1,37.8*,-0.1,.,25.4,15.7,1.7,-0.9
O=C(C[C@@H]1C=C[C@H](NS(=O)(=O)c2ccc(F)cc2)[C@H](CO)O1)NC1CCC1,.,.,.,2.9[16.7 µM],.,.,.
COc1ccc(Oc2nc(C)nc3c2oc2ccccc23)cc1,42.4*,-0.1,-2.0,39.9,-1.5,-1.5,12.2
C=C1C[C@@H]2C[C@@H]2CN(S(=O)(=O)c2ccc(C)cc2)[C@@H]1COCc1ccccc1,40.3*,0.0,-0.8,-8.6,.,-7.6,6.1
Cc1ccccc1C(=O)N1CCN(c2ccc(NC(=S)NC(=O)c3ccco3)cc2)CC1,46.2*,0.6,-3.0,10.6,13.9,-7.6,17.6
COc1ccccc1S(=O)(=O)N[C@@H]1CC[C@H](CCNC(=O)C2CCC2)O[C@@H]1CO,.,.,.,2.8[16.7 µM],.,.,.
COc1ccc(-c2csc(NCCc3nc4cc(Cl)c(Cl)cc4n3CCCO)n2)cc1,-2.5,0.4,-5.6,?,16.4,.,.
O=C(Nc1ccc(C(=O)OC2CCCCC2)cc1)c1ccncc1,53.0*,0.4,-3.9,74.6*,3.2,-8.2,12.9
COC(=O)c1c(-c2ccc(N(C)C)cc2)sc2ccc(OC)cc12,56.7*,2.3,1.7,.,33.7,23.9*,48.5*
S=C1NC2=C(CCCC2=C2SCCS2)C(c2ccccc2)N1 (configuration not stated),37.5*,-0.3,-4.3,-44.0,-7.8,-7.7,-4.9
C[C@H](CO)N1C[C@H](C)[C@@H](CN(C)C(=O)Nc2ccc(F)cc2)Oc2ccc(NC(=O)Nc3ccccc3)cc2CC1=O,.,.,.,33.1[16.7 µM],.,.,.
Cc1cccc(-c2cccc(NC(=O)C3CCCN(C(=O)c4csc(C)n4)C3)c2)c1 (configuration not stated),41.9*,0.7,-8.7,9.3,4.3,-35.2,17.8
Cc1cc(SCC(=O)c2ccccc2)n2nc(C)nc2n1,45.0*,0.0,-3.7,42.9,-1.6,13.2*,32.1
COc1ccccc1CNC(=O)C[C@@H]1C[C@@H]2c3cc(NS(=O)(=O)c4ccc(F)cc4)ccc3O[C@@H]2[C@@H](CO)O1,.,.,.,22.1[16.7 µM],.,.,.
COc1ccc(NC(=O)CSc2nc(O)cc(=O)n2-c2ccccc2)cc1,-2.8,1.1,-3.8,-5.5,-6.4,.,.
CC(NC(=O)CCc1nnc(-c2ccc(-c3ccccc3)cc2)o1)c1nccs1 (configuration not stated),48.3*,1.1,-5.6,11.4,8.3,-0.4,15.8
Cc1noc(C)c1NC(=O)N(C)C[C@H]1OCCCC[C@H](C)Oc2ccc(NS(=O)(=O)c3ccc(Cl)cc3)cc2C(=O)N([C@H](C)CO)C[C@@H]1C,.,.,.,-88.9[16.7 µM],.,.,.
